Source: PubChem BioAssay AID1985 (Southern Research Specialized Biocontainment Screening …, 2009)
The whole screen tested about 2,300 compounds, of which about 1,000 (43%) were called active. No rule for the calls is given here. The set was probably picked from earlier hits. The list shows a part of the results. Where a call stands in place of a potency, no number is given. Potency and affinity values are given separately.

Test: modified counter assay using GFP fluorescence, PhoP regulon inhibitor project, dose response (AID 1985)
Settings: S. Typhi, 4 h; series mostly up to 150 µM

SMILES | outcome
CCN(CC)S(=O)(=O)c1cc(NC(=O)C2Cc3ccccc3C(=O)O2)ccc1C (stereo not given) | inactive
Cc1cccc(N2C(=O)CS/C2=N\NC(=O)c2ccc(Br)cc2)c1C | inactive
O=C1CSC(=S)N1c1cccnc1 | inactive
Cc1c(C(=O)O)sc(=S)n1-c1ccc(Cl)cc1 | inactive
O=C1c2ccc3c4c(ccc(c24)C(=O)N1c1cccc(O)c1)C(=O)N(c1cccc(O)c1)C3=O | inactive
Cc1nn(C)c(C)c1NC(=O)c1ccc(S(=O)(=O)N(C)C)cc1 | inactive
COc1ccc(CCNC(=O)Cn2c(=O)n(CC3CCCO3)c(=O)c3ccccc32)cc1OC (stereo not given) | inactive
O=C(Nc1ccc(F)cc1)c1ccc2snnc2c1 | inactive
O=C(CSCc1ccccc1)Nc1cccc(C(=O)Nc2ccc(C(=O)O)cc2)c1 | inactive
CC(C)[C@@H](C(=O)NC1CCCC1)N1C(=O)N2CCc3c([nH]c4ccccc34)[C@@]2(C)C1=O | inactive
[O-][n+]1onc2c1CCc1[nH]c(-c3ccccc3)nc1-2 | inactive
COc1ccc(C(=O)Oc2ccc(/C=N/O)cc2)cc1 | inactive
COc1ccc(NC(=O)C(Cc2ccccc2)n2cccc2)cc1 (stereo not given) | inactive
COc1cc(/C=C/C(=O)O)cc2c1OCCO2 | inactive
CC(=O)c1cc(O)c2ccccc2c1O | inactive
CCN1CCN(C(=O)Nc2ccc(Cc3ccc(NC(=O)N4CCN(CC)CC4)cc3)cc2)CC1 | inactive
CCOC(=O)N1CCN(C(=S)NC(=O)c2ccc(Br)cc2)CC1 | inactive
O=C(Cn1c(=O)oc2cc(S(=O)(=O)N3CCCC3)ccc21)N1CCN(c2ccccc2F)CC1 | inactive
O=C(Nc1ccc(Cl)cc1)N1CCCN(Cc2ccccc2F)C1 | inactive
CN1CCCN(S(=O)(=O)c2ccc3c(c2)OCCO3)CC1 | inactive
Cc1oc2c(O)c(O)ccc2c(=O)c1-c1ccccc1 | inactive
CCCC(=O)N1CCN(c2ccc(NC(=S)NC(=O)c3cccc(C)c3)cc2)CC1 | inactive
CCN(CC)S(=O)(=O)c1ccc(N2CCOCC2)c(C(=O)O)c1 | inactive

SMILES | outcome
CCCNC(=O)C1CCN(c2ccc(S(=O)(=O)N3CCOCC3)cc2Cl)CC1 | inactive
CCOc1ccc2nc(NC(=O)C3=NNC(=O)CC3)sc2c1 | inactive
Cc1ccccc1Oc1ccc(Oc2ccccc2C)nn1 | inactive
CC(=O)c1cccc(NC(=O)CCC2CCCC2)c1 | inactive
Cc1ccc(NC(=O)CCNC(=O)c2ccccc2)cc1F | inactive
COCC1CCCN(Cc2cn[nH]c2-c2cc3ccccc3o2)C1 (stereo not given) | inactive
O=C(c1ccc2c3c(cccc13)CC2)C1CCCN(Cc2ncc[nH]2)C1 (stereo not given) | inactive
COc1ccccc1NC(=O)CSC1CC(=O)N(c2ccc3c(c2)OCO3)C1=O (stereo not given) | inactive
NS(=O)(=O)c1ccc(CCNS(=O)(=O)c2cccc(C(=O)O)c2)cc1 | inactive
COc1cccc(C(=O)CC(=O)C(=O)Nc2cc(OC)c(OC)c(OC)c2)c1 | inactive
Cc1ccc(/C=C2\SC(=S)N(c3cccnc3)C2=O)o1 | inactive
COc1ccc(OC)c(NC(=O)CSc2nnc3ccc(-c4ccncc4)nn23)c1 | inactive
Cn1c(CN2CCCCC2)nc2cc(NS(=O)(=O)c3ccc(Cl)cc3)ccc21 | inactive
CCOC(=O)C1=C(C)NC(=O)NC1c1ccc(NC(C)=O)cc1 (stereo not given) | inactive
COC(=O)CNC(=O)c1ccc(=O)oc1 | inactive
CN1CCCN(C(=O)COc2ccc(F)cc2Cl)CC1 | inactive
CN1CCN(c2ccc(C(=O)c3cn(-c4ccc(F)c(Cl)c4)nn3)cc2)CC1 | inactive
CN1CCC(=C2c3ccccc3C=Cc3ccccc32)CC1 | inactive
CCn1c(-c2ccncc2)n[nH]c1=S | inactive
COc1cc(C)c(Cl)cc1S(=O)(=O)n1cnc(C)c1 | inactive
Cn1c(=NC(=O)COc2ccccc2)sc2cccc(F)c21 | inactive
O=[N+]([O-])c1ccc(O)c2ncccc12 | inactive
C#CC(=O)N(c1cccc(OC)c1)C(C(=O)NC1CCCC1)c1cccs1 (stereo not given) | inactive

SMILES | outcome
CCN(CC)CCSc1nnc2c3ccccc3n(Cc3ccccc3)c2n1 | inactive
C=CCn1c(C)cc(C(=O)CSc2n[nH]c(N)n2)c1C | inactive
Cc1nc2scc(C)n2c(=O)c1S(=O)(=O)N1CCN(c2cccc(C(F)(F)F)c2)CC1 | inactive
O=[N+]([O-])c1ccc(N2CCNCC2)cc1NCc1cccnc1 | inactive
COc1nnc(-c2ccc(N3CCOCC3)c(NC(=O)c3ccc(C)cc3)c2)c2ccccc12 | inactive
CN(C)CCCN(C(=O)c1cc2cc([N+](=O)[O-])ccc2s1)c1nc2cc3c(cc2s1)OCCO3 | inactive
CCSC1=NCN(CCCC(=O)O)CN1 | inactive
COc1cc(C(=O)N/N=C/c2coc3ccccc3c2=O)cc(OC)c1OC | inactive
CC(C)C(c1nnnn1Cc1ccccc1)N(CCCO)Cc1cc2cc3c(cc2[nH]c1=O)OCO3 (stereo not given) | inactive
CC(C)Cc1nc(N2CCOCC2)c(C#N)c2c1COC(C)(C)C2 | inactive
CCNC(=S)N1CCN(CC)CC1 | inactive
COc1ccc(OC)c(NC(=O)CCNS(=O)(=O)c2ccc3c(c2)c(=O)n(C)c(=O)n3C)c1 | inactive
CCOC(=O)c1[nH]c2ccc(Cl)cc2c1NC(=O)c1nonc1C | inactive
Cc1cc(Cl)ccc1OCC(=O)N/N=C/c1ccncc1 | inactive
Cc1ccc(/C=N/NC(=O)Cc2cccn2C)cc1 | inactive
NS(=O)(=O)c1cc2c(cc1Cl)NC(Cc1ccccc1)NS2(=O)=O (stereo not given) | inactive
CN(Cc1ccccc1)S(=O)(=O)c1csc(C(N)=O)c1 | inactive
Cn1cc(S(=O)(=O)Nc2ccc(OC(F)(F)F)cc2)c(=O)n(C)c1=O | inactive
CCOc1ccc2ccccc2c1C(=O)N[C@@H]1C(=O)N2[C@@H]1SC(C)(C)[C@@H]2C(=O)O | inactive
CN(C)C(=O)CSc1nnc(Cc2ccc([N+](=O)[O-])cc2)o1 | inactive
O=C(c1ccccc1)N1CCN(c2ccc([N+](=O)[O-])c(NCc3ccco3)c2)CC1 | inactive
COc1ccc(CCC(=O)NCc2cn3ccccc3n2)cc1 | inactive
CCOC(=O)CSc1nnc2c(n1)C1(C)CCC2C1(C)C (stereo not given) | inactive

SMILES | outcome
O=C(N/N=C/c1ccc(N2CCOCC2)cc1)c1ccc(O)cc1 | inactive
CC(C)=CCN1CCN(Cc2nc(-c3ccccc3)cs2)CC1CCO (stereo not given) | inactive
CC1CCCCN1S(=O)(=O)c1ccc(S(=O)(=O)NCCc2ccncc2)cc1 (stereo not given) | inactive
Brc1ccc2nc(-c3c[nH]c4ccccc34)cn2c1 | inactive
Cc1cccc(OCC(=O)NNc2c3ccccc3nc3ccccc23)c1 | inactive
CC1(C)CC(CCNC(=O)c2ccc(-n3cnnn3)cc2)CC(C)(C)N1 | inactive
Cc1cc(=O)n(CC(C)C)c(O)c1C#N | inactive
Cc1onc(C(=O)/C=C/N(C)C)c1C(=O)Nc1nccs1 | inactive
CCOc1ccccc1-c1cc(-c2ccccc2)nc2c1c(=O)n(C)c(=O)n2C | inactive
C=C(C)COc1ccc2c(C)c(CCC(=O)NC3CC3)c(=O)oc2c1 | inactive
N#Cc1ccc(-c2ccc(OCC(=O)NCCCN3CCCC3=O)cc2)cc1 | inactive
CC1(C)CC(=O)C(C(=O)/C=C/NCCc2ccccc2)C(=O)C1 | inactive
CC(C)(C)c1ccc(NC(=O)NCc2ccco2)cc1 | inactive
Cc1ccc(SCc2[nH]nc3c2C(c2cccnc2)C(C#N)=C(N)O3)cc1 (stereo not given) | inactive
Nc1cc(N2CCOCC2)c(Cl)cc1[N+](=O)[O-] | inactive
C=C(C)Cn1c(SCC#N)nc2ccccc2c1=O | inactive
COc1cccc(CNC23CC4CC(CC(C4)C2)C3)c1OCc1ccccc1 | inactive
Cc1ccc(NC(=S)NCc2cccnc2)cc1 | inactive
Cc1ccc(NC(=S)NCc2cccs2)cc1 | inactive
COc1cccc(CNS(=O)(=O)c2ccc3c(c2)NC(=O)CS3)c1 | inactive
CC(c1ccccc1)(c1ccccc1)c1ccncc1 | inactive
CC(C)SCc1nc2ccccc2[nH]1 | inactive
Nc1cncc(C(=O)O)c1 | inactive

SMILES | outcome
C/C(=N\NC(=O)COc1ccccc1[N+](=O)[O-])c1cccs1 | inactive
CCCC(=NCc1ccccc1)C1=C(O)C(C(=O)OC)C(C)(C)CC1=O (stereo not given) | inactive
CN1C2=CC=CC=CC2=[N+](C)C12C=CC(=[N+]([O-])[O-])C=C2[N+](=O)[O-] (stereo not given) | inactive
Cc1cc(Br)cc2cn[nH]c12 | inactive
O=C(CCl)Nc1nccs1 | inactive
CCCN1C(=O)c2ccc(C(=O)Nc3nccs3)cc2C1=O | inactive
O=C(Nc1ccccc1)Nc1cccc(Cl)c1 | inactive
O=C(COc1ccc2ccccc2c1)Nc1nccs1 | inactive
Cc1[nH]c(=O)[nH]c(=O)c1S(=O)(=O)N1CCCC(C(=O)NCc2ccc3c(c2)OCO3)C1 (stereo not given) | inactive
COc1ccc(NC(=O)N(CCc2ccccc2)Cc2cc3c(C)cc(C)cc3[nH]c2=O)cc1 | inactive
CCCOc1ccc(N2C(=O)C3C(C(C)C)NC4(C(=O)c5ccccc5C4=O)C3C2=O)cc1 (stereo not given) | inactive
COc1ccc(OC)c(S(=O)(=O)N2CCC(C(=O)NCc3ccccc3OC)CC2)c1 | inactive
O=C(NCc1ccccc1)c1ccc(CNc2c(N3CCCC3)c(=O)c2=O)cc1 | inactive
Cc1ccc(C(C(=O)NCCc2ccccc2)N(C(=O)c2csnn2)C2CC2)o1 (stereo not given) | inactive
CCC(C)(c1ccc(C(=O)OC)s1)c1ccc(C(=O)OC)s1 | inactive
CN1C(=O)/C(=C2/C=Cc3ccccc3N2CCCS(=O)(=O)O)SC1=S | inactive
COc1ccccc1-n1c(SCC(=O)O)nnc1-c1ccc(S(=O)(=O)N2CCCCC2)cc1 | inactive
O=C(Nc1ccc(F)cc1)C1CCC(CNc2c(N3CCCCC3)c(=O)c2=O)CC1 (stereo not given) | inactive
Oc1c(CN2CCOCC2)cc(COCc2ccccc2)c2cccnc12 | inactive
Cc1c(C(=O)N2CCN(Cc3ccccc3)CC2)sc2ncnc(N3CCOCC3)c12 | inactive
COc1ccccc1Oc1coc2c(CN3CCN(C)CC3)c(O)ccc2c1=O | inactive
Oc1ccc(CN2CCN(c3ccccc3)CC2)c2cccnc12 | inactive
CCCC(c1nnnn1Cc1ccc(OC)cc1)N1CCN(c2ccccc2OC)CC1 (stereo not given) | inactive
